# Screening results: PubChem BioAssay, National Center for Advancing Translational Sciences (NCATS)
# Sampled rows, rich in hits. Any-hit rate of the full collection: about 3.5%.
# FBPA Giardia inh: qHTS Assay for Inhibitors of Fructose-1,6-bisphosphate Aldolase from Giardia Lamblia. A8B2U2. purified Giardia FBPA. Potency, µM (top dose mostly 59.6 µM), without a hit: at the highest dose activity, negative = inhibition, most hits filed as inhibitors. 290,000 tested, 0.71% active. AID 2451, 2010; further: on the % scale 0 is the no-effect control and ±100 the full control effect; nearly all actives have a fitted effect of over 55% in size
# Target sequence (A8B2U2 whole entry, looked up): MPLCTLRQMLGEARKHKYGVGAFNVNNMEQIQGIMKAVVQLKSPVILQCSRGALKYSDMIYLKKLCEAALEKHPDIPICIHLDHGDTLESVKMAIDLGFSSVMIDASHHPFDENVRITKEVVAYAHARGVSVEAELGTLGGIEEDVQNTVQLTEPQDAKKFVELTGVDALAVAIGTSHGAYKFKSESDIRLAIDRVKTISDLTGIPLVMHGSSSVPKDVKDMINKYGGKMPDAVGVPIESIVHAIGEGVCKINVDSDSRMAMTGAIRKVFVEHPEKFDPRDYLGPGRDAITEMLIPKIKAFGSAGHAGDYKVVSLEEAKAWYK
#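 Giardia FBPA (40 nM reagent) was preincubated 10 min at RT with compound (up to 57.5 uM final), then substrate plus GAPDH/TPI/NAD/arsenate coupling system with diaphorase/resazurin was added; resorufin fluorescence (525/598 nm) was read after 20 min.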
# Sm TGR block: qHTS Assay for the Inhibitors of Schistosoma Mansoni Peroxiredoxins; Potency, µM (series often up to 114 µM), for inactives: at the highest dose activity change, negative = inhibition, hits mostly inhibitors; 360,000 tested, 3% active; Schistosoma mansoni thioredoxin glutathione reductase (TGR), Q962Y6; purified TGR, DTNB reduction, TNB absorbance 405 nm; further: on the % scale 0 is the no-effect control and ±100 the full control effect; nearly all actives have a fitted effect of over 60% in size
#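 TGR 20 nM + NADPH 100 uM (dispensed conc.), cpd preinc 15 min RT; start with NADPH (500 uM addition) then DTNB (15 mM addition). Kinetic TNB absorbance, 405 nm filter. Four-parameter Hill fit across titration.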
# RE007 growth inh: qHTS Assay for Inhibitors of the HIV-1 protein Vpr. 360,000 tested, 0.21% active. Potency, µM (highest dose often 92.2 µM), without a hit: at the top dose activity change, negative = less growth, most hits filed as inhibitors. S. pombe RE007 Vpr strain, BacTiter-Glo ATP luminescence, 24 h; active means well fitted falling curve with a large enough effect; inconclusive means small, poorly fitted or top-dose-only effect; inactive means no such curve, though single readings can be large or run the other way; further: on the % scale 0 is the no-effect control and ±100 the full control effect; nearly all actives have a fitted effect of over 50% in size
#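 Fission yeast RE007 carrying one integrated HIV-1 vpr copy, seeded at OD 0.01 in PMG+AL medium with 23 nL pinned compound. Grown 24 h at 30 degrees; viability read by BacTiter-Glo luminescence after 5 min.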
# LmPK inhibitor: qHTS Assay for Inhibitors of Leishmania Mexicana Pyruvate Kinase (LmPK) | Q27686 | 290,000 tested, 0.37% active | purified LmPK, Kinase-Glo ATP luminescence, 1 h | Potency, µM (highest dose often 57.5 µM), without a hit: at the top dose activity change, negative = inhibition, usual class: inhibitors | AID 1721, 2009; further: on the % scale 0 is the no-effect control and ±100 the full control effect
#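 ATP generated from ADP (0.1 mM) and PEP (0.5 mM) by 0.1 nM LmPK over 1 h at room temperature (pH 7.2 imidazole buffer) was detected by coupled luciferase luminescence. Values were normalized to uninhibited and no-enzyme wells.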
# NS1 function inh: qHTS Assay for Inhibitors of Influenza NS1 Protein Function. Potency, µM (titrated, usually from 46.1 µM), for the others: at the highest dose activity, positive = more growth. 270,000 tested, 0.4% active. AID 2326, 2010; calls by dose curve; further: actives are rising curves; nearly all actives have a fitted effect of over 50% in size
#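 Growth recovery, yeast-based: influenza A NS1 expressed in S. cerevisiae causes slow growth, and suppressors are detected by OD600. The parent strain without NS1 is used as positive control.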
# TbPYK inhibitor: qHTS of Trypanosoma Brucei Inhibitors. 410,000 tested, 0.12% active. TbPYK enzyme, Kinase-Glo Plus ATP luminescence, 45 min. AID 624173, 2012. Potency, µM (highest dose often 76.8 µM), inactives show top-dose activity, negative = inhibition, actives largely listed as inhibitors; further: on the % scale 0 is the no-effect control and ±100 the full control effect; nearly all actives have a fitted effect of over 50% in size
#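 Activity of T. brucei pyruvate kinase was followed by Kinase-Glo Plus luminescence after the enzyme reacted 45 min at room temperature with 130 uM ADP (final) and substrate. Test compounds were added before ADP at multiple concentrations.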
# Starred values were filed as active, the others as inactive; ? = inconclusive; / = no result given; [ ] = remark or other dose. Unless noted, the call rests on the fitted dose curve; in most records, active means well fitted curve in the direction sought with a large enough effect; inconclusive means small, poorly fitted or top-dose-only effect, or another doubt; inactive means no such curve, though single readings can be large; an effect the other way counts as inactive or inconclusive. Potency means the concentration at half of the fitted maximal effect.
SMILES,FBPA Giardia inh,Sm TGR block,RE007 growth inh,LmPK inhibitor,NS1 function inh,TbPYK inhibitor
CN(C)c1ccc(C(CC(=O)O)NC(=O)c2ccc(Cl)cc2)cc1 (stereo not given),5%,32µM*,-8%,2%,-6%,-5%
CCn1c(CN2CCN(C)CC2)nc2cc(NC(=O)c3cc(OC)c(OC)c(OC)c3)ccc21,/,-1%,/,/,/,-11%
Cc1ccc(-n2nc(C(C)(C)C)cc2NC(=O)Nc2ccc(OCCN3CCOCC3)c3ccccc23)cc1,/,/,/,/,/,-5%
CC(C)(C)C1CCc2c(sc3nc(-c4cc5cc(Cl)ccc5oc4=O)[nH]c(=O)c23)C1 (stereo not given),/,4%,/,/,/,4%
CC(=C/C(=O)O)/C=C/c1ccco1,-14%,7.9µM*,-4%,6%,-14%,?
Cc1c(/C=N/Nc2ccc(F)cc2)c(O)n(C)c(=O)c1C#N,?,25µM*,-6%,17%,-1%,-1%
CCNc1ccccc(C(=O)/C=C/c2ccc3c(c2)OCO3)c1=O,?,2.5µM*,-17%,-3%,-2%,-18%
COCCN(C(=O)CC1C(=O)NCCN1Cc1ccc(-c2ccccc2)cc1)C(C)C (stereo not given),-15%,40µM*,6%,-4%,-6%,0%
O=C(Nc1nc2ccccc2[nH]1)c1ccccc1,-11%,0%,?,16µM*,-55%,-22%
COc1ccc(O[C@H]2C=C[C@@H](c3ccccc3)O[C@H]2CO/N=C\C[C@@H]2C=C[C@H](OC(C)=O)[C@H](COC(C)=O)O2)cc1,-2%[12.9 µM],/,/,/,/,/
Cc1cc(C(=O)O)ccc1-c1ccc(/C=C2\NC(=O)N(Cc3ccccc3Cl)C2=O)o1,?,50µM*,4%,-5%,/,-27%
NC(=O)C1CCN(C(=S)c2ccc(-c3ccc(Br)cc3)o2)CC1,3.5µM*,-29%,-5%,-4%,/,?
CCN(CC)c1ccc2nc3ccccc3[n+](CC)c2c1,-14%,?,2.8µM*,?,3%,?
CC(=O)CC1OC(=O)C(Br)=C1NCc1ccccc1 (stereo not given),-4%,3.5µM*,?,2%,-1%,-24%
Cc1cc(C)cc(Nc2ncc3c(n2)CC(c2ccco2)CC3=O)c1 (stereo not given),-4%,50µM*,-4%,-1%,-80%,1%
Cc1ccc(C)n1-c1sc2c(c1C(=O)O)CCCC2,-10%,0%,-5%,6%,14%,-3%
CN(C)CCCNC(=O)c1ccc(/C=N/O)nc1,2%,0%,22%,-4%,-10%,-4%
Cc1ccc(NC(=O)C2Cc3ccccc3N2C(=O)c2ccccc2)cc1Cl (stereo not given),/,0%,/,/,/,3%
Cc1ccc2c(=O)c(C(=O)c3ccc(Cl)cc3)cn(CC(=O)Nc3ccc4c(c3)OCCO4)c2n1,/,2%,/,/,/,-4%
CCCCCCCc1cc2ccccc2c(=O)o1,-1%,/,/,/,/,/
COc1cccc(/C(O)=C2/C(=O)C(=O)N(CCN3CCOCC3)C2c2cccnc2)c1 (stereo not given),-5%,22µM*,6%,12%,-2%,1%
CC(=O)Nc1ccc2nc(CN3CCN(CC=C(C)C)C(CCO)C3)ccc2c1 (stereo not given),19%,20µM*,2%,3%,10%,-1%
Cc1ccccc1-n1c(N)c(C(=O)Nc2ccc(F)cc2)sc1=S,-1%,-3%,4%,1%,/,-6%
COc1cccc(-n2c(C)c3c(OC)cccc(=O)c3c2C)c1,?,22µM*,15%,9%,?,-2%
C/C(=N\NC(=S)Nc1cccc(C)c1)c1ccco1,1%,?,-23%,-2%,-1%,-8%
SMILES,FBPA Giardia inh,Sm TGR block,RE007 growth inh,LmPK inhibitor,NS1 function inh,TbPYK inhibitor
Cc1cc(C)c(NC(=O)CSc2nc(=O)n(Cc3cccnc3)c3c2CCC3)c(C)c1,/,1%,/,/,/,0%
O=C(CN1C(=O)C2(SCC(=O)N2c2cccc(Cl)c2)c2ccccc21)NCCc1ccccc1 (stereo not given),/,-6%,/,/,/,3%
CCOC(=O)c1c(-c2ccc(F)cc2)csc1NC(=O)C1CC=CCC1C(=O)O (stereo not given),21%,/,5%,1%,14%,-27%
CCc1nc2ccc(C(=O)NCc3cc(OC)ccc3OC)cc2nc1CC,/,4%,/,/,/,2%
CCOc1ccccc1-n1nnnc1SCC(=O)NC(=O)NCc1ccco1,-1%,45µM*,-3%,-8%,-7%,2%
O=P(O)(O)OC(Cn1cncn1)(Cn1cncn1)c1ccc(F)cc1F,/,/,/,/,/,3%
Cc1ccc(-c2ccc(C(=O)NCc3ccc(Cl)cc3)o2)c2ccccc12,-20%,14µM*,-1%,0%,-42%,-12%
O=C(c1cc2nc(-c3ccco3)cc(C(F)(F)F)n2n1)N1CCc2ccccc2C1,0%,50µM*,0%,8%,-89%,2%
Cc1ccc2cccc(OCC(=O)NCc3ccco3)c2n1,-6%,45µM*,-4%,2%,-7%,0%
CCOC(=O)C1=C(C)N=c2s/c(=C3\C(=O)Nc4ccccc43)c(=O)n2C1c1ccc2c(c1)OCO2 (stereo not given),-17%,4µM*,13%,-4%,?,-16%
Cc1ccc(-n2c(=O)c3ccc(C(=O)NCc4ccccc4Cl)cc3n(CC(=O)Nc3cccc(F)c3)c2=O)cc1,/,4%,/,/,/,0%
COc1ccc(C2C(C(=O)OC(C)C)=C(C)N=c3s/c(=C\c4cccs4)c(=O)n32)cc1 (stereo not given),0%,-7%,0%,0%,11%,2%
COC1CCN(C(=O)c2ccc3oc(Cc4ccc(Cl)cc4)nc3c2)CC1,7%,-1%,6%,-3%,-14%,2%
Cc1ccc(Nc2sc(C(=O)c3ccccc3)c(N)c2C(N)=O)cc1,/,50µM*,/,/,/,-16%
COc1ccc(-c2noc(CCC(=O)NCCN(C)Cc3ccccc3)n2)cc1,6%,89µM*,-5%,2%,0%,1%
Cc1oc(-c2ccc(Cl)cc2)nc1CS(=O)CC(=O)NC1CCCCC1 (stereo not given),/,11µM*,-7%,1%,?,-1%
